ASK1 inh: ASK1 kinase inhibitors, primary screen, biochemical, AlphaScreen; inhibition, % at 7.44 µM; actives 0.99% (n = 22,000); AlphaScreen MKK6 phosphorylation by ASK1, luminescence; in the data active = inhibition above about 35%
ULK1 primary: ULK1 kinase inhibitors, primary screen, biochemical, AlphaScreen; Serine/threonine-protein kinase ULK1 (Homo sapiens), O75385; AlphaScreen Atg13 phosphorylation by ULK1, luminescence; inhibition, % at 5.96 µM; actives 1.9% (n = 30,000); AID 1259251, 2017; in the data active = inhibition above about 43%
Target sequence (O75385 whole entry, looked up): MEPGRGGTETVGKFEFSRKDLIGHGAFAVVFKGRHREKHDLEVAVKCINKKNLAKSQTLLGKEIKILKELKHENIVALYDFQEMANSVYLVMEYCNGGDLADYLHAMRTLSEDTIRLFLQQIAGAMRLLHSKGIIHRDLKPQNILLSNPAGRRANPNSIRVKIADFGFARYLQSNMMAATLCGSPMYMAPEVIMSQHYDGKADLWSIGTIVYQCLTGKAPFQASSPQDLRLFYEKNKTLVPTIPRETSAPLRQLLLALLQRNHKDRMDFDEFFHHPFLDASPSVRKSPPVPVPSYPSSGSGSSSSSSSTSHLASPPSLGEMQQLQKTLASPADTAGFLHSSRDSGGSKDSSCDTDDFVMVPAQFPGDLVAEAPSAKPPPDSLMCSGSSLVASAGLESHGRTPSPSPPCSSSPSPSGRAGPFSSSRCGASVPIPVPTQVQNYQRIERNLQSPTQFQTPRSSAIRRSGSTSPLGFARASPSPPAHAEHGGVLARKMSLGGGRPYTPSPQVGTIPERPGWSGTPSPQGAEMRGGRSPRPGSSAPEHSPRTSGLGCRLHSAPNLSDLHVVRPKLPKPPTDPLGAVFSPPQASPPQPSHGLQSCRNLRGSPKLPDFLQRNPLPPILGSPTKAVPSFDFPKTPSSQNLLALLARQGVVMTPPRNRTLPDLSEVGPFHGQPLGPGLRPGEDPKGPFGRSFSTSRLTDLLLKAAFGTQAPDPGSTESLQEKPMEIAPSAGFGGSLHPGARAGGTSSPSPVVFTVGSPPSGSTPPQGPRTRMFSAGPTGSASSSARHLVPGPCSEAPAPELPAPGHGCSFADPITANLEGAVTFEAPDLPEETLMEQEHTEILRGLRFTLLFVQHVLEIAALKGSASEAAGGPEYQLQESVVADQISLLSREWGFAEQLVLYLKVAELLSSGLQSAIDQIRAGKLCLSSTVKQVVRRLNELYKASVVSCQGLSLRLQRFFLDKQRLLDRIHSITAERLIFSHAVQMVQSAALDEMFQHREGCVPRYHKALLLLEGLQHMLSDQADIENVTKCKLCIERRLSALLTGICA
Numbers stand for hits; – = inactive; · = not tested or not shown. A selection: hits, their analogues and other compounds. The true share with any hit is near 2.5%.

SMILES	ASK1 inh	ULK1 primary
CNC(=O)c1ccccc1Nc1cc(Nc2ccc3c(c2)CCC(=O)N3C)ncc1C(F)(F)F	–	89
COc1nc(NCCOc2ccccc2)nc(-c2csc3ccccc23)n1	–	–
CC(C)N(CCNC(=O)c1csc(Nc2ccc3ncccc3c2)n1)C(C)C	–	–
Cc1n[nH]c(C)c1-c1ccc2nc(C(C)C)[nH]c(=O)c2c1	–	59.9
Cc1cncc2cccc(S(=O)(=O)N3CCCN(C(=O)CN)C[C@@H]3C)c12	–	66.8
N#Cc1cc(-c2ccnc(Nc3ccc(-n4cnc(N5CCOCC5)n4)cc3)n2)ccc1N1CCC(O)CC1	–	49
c1cc(Nc2ccc(N3CCOCC3)cc2)nc(Nc2ccc(N3CCOCC3)cc2)n1	–	–
COc1cc(OC)nc(Oc2ccccc2/C=N/NC(N)=S)n1	·	–
O=Cc1ccc(O)c(O)c1O	·	89
CNC(=O)c1ccccc1Nc1cc(Nc2ccc(N3CCOCC3)cn2)ncc1C(F)(F)F	–	91
COc1cc(Nc2nc(Nc3cc(OC)c(OC)c(OC)c3)c3ncn(CCN4CCCC4=O)c3n2)cc(OC)c1OC	–	–
COc1cccc(CCC(=O)Nc2ccc(-c3cn[nH]c3)cc2OC2CCN(C)CC2)c1	–	–
CC(=O)Nc1ccc(Nc2nc(N3CCN(Cc4ccc5c(c4)OCO5)CC3)nc3c2ncn3-c2ccsc2)cc1	–	–
c1cc(-n2cnc3c(Nc4ccc5c(c4)OCO5)nc(NCCN4CCOCC4)nc32)cs1	–	–
Cc1ncn(-c2ccc(Nc3ncc(C)c(Nc4ccccc4C(N)=O)n3)cc2)n1	–	72
Cc1cnc(NCc2ccc3c(c2)OCO3)nc1NCc1cccc(C(F)(F)F)c1	–	–
Cc1cc(Nc2cc(Nc3ccccc3C(N)=O)ccn2)ccc1N1CCOCC1	–	–
CCCNc1nc(-c2ccc(N3CCOCC3)nc2)nc2c1ncn2CCN1CCCC1=O	–	–
COc1ccc(-c2nc(NCCOc3ccccc3)c3ncn(C(C)C)c3n2)cc1	–	–
c1cc(-c2ccnc(Nc3ccc(-c4nn[nH]n4)cc3)n2)cc(N2CCOCC2)c1	–	–
COc1ccc2c(c1)CC(C(=O)Nc1ccc(-c3ccnn3C)cc1OCCN(C)C)CO2 (stereo not given)	–	–
Cc1cnc(Nc2ccc(N3CCOCC3)cc2)nc1Nc1ccccc1C(N)=O	–	95.3
FC(F)(F)c1ccc(Cn2cnc3c(Nc4ccccc4)nc(NC4CCN(Cc5ccccc5)CC4)nc32)cc1	–	–
Cc1cnc(Nc2ncccn2)nc1NC1CC1	–	–
O=C(COc1cccc2ccc(N3CCCC3)nc12)NCc1ccc(F)cc1	·	–
SMILES	ASK1 inh	ULK1 primary
N[C@H](Cc1ccc(Br)cc1)C(=O)N1CCC(C(=O)Nc2ccncc2)CC1	–	–
O=C(Nc1ccc(N2CCOCC2)cc1)C1CCN(c2ccc(Nc3ccc(N4CCOCC4)cc3)nn2)CC1	–	–
CNC(=O)c1ccccc1Nc1nc(Nc2ccc(N3CCOCC3)c(Cl)c2)ncc1Cl	–	58
N#Cc1cc(-c2ccnc(Nc3ccc(N4CCOCC4)cc3)n2)cc(N2CCN(C3CC3)CC2)c1	–	–
COc1ccc(-c2ncc(C(=O)NCc3nc4ccccc4[nH]3)s2)cc1	–	–
COc1cc(NC(=O)c2cccc(N3CCN(Cc4ccc5c(c4)OCO5)CC3)n2)cc(OC)c1OC	–	–
Cn1c(=O)cc(NCCc2ccccc2)n(Cc2ccccc2)c1=O	·	–
FC(F)(F)c1ccc(Cn2cnc3c(Nc4ccccc4)nc(Nc4ccc(N5CCOCC5)cc4)nc32)cc1	–	–
Fc1cc(N2CCOCC2)ccc1Nc1nccc(-c2cncc(N3CCOCC3)c2)n1	–	–
Cc1cc(Nc2ncc(Cl)c(Nc3ccccc3C(N)=O)n2)ccc1N1CCOCC1	–	70.3
COc1cc(C=NNC(=O)c2ccncc2)ccc1O	·	–
CCCNc1nc(Nc2ccc(N3CCOCC3)cc2)nc2cc(OC)c(OC)cc12	–	–
CNC(=O)c1ccccc1Nc1cc(Nc2ccc(N3CCOCC3)cc2OC)ncc1Br	–	86
O=C(Cc1cn(-c2ccc(N3CCN(Cc4ccc5c(c4)OCO5)CC3)nn2)c2ccccc12)Nc1ccccc1	–	–
CN(C)CCN(C(=O)OCc1ccccc1)c1cc(-c2cn[nH]c2)ccc1NC(=O)OCc1ccccc1	–	–
COc1ccc(-c2cccc(C(=O)NCCN3CCOCC3)n2)cc1	–	–
c1cncc(CNc2nc(Nc3ccc4c(c3)OCO4)c3[nH]cnc3n2)c1	–	–
CNC(=O)c1ccccc1Nc1cc(Nc2cccc(C)n2)ncc1C(F)(F)F	–	90
Cc1ncn(-c2ccc(N(CC3CC3)c3ncc4cccc(-c5cnn(CC6CC6)c5)c4n3)cc2)n1	–	99
CC(C)n1cnc2c(NCCOc3ccccc3)nc(Nc3ncccn3)nc21	–	–
COc1cc(NC(=O)c2cccc(-n3cc(NC(=O)Nc4c(Cl)ccc5nsnc45)cn3)c2)cc(OC)c1OC	–	–
CNC(=O)c1ccccc1Nc1cc(Nc2ccc(N3CCOCC3)cc2C)ncc1C(F)(F)F	–	92
COc1cc(Nc2nc(NC3CCN(Cc4ccccc4)CC3)c3[nH]cnc3n2)cc(OC)c1OC	–	–
Cc1cnnn1-c1ccc(Nc2nccc(-c3ccc(NS(C)(=O)=O)cc3)n2)cc1	–	49
NC(=O)c1ccccc1Nc1nc(Nc2ccc(N3CCOCC3)c(F)c2)ncc1Cl	–	72
SMILES	ASK1 inh	ULK1 primary
CC(C)n1cnc2c(NCCO)nc(N3CCOCC3)nc21	–	–
Nc1nn(-c2ccc(F)cc2)c2cc(-c3nn[nH]n3)ccc12	–	–
O=C1NC(=O)/C(=C\c2cc(Br)cc(Cl)c2O)S1	·	44.4
CC(=O)Nc1ccc(Nc2nc(Nc3cccc(N(C)C)c3)nc3c2ncn3Cc2ccc(C(F)(F)F)cc2)cc1	–	–
Cc1nc(C)n(-c2ccc(Nc3nccc(-c4cc(F)cc(-c5cnoc5)c4)n3)cc2)n1	–	45
COc1ccc(CCNc2nc(Nc3ccc(N4CCOCC4)cc3)nc3c2ncn3C(C)C)cc1	–	–
COc1ccc2c(c1)CC(c1nc3c(OC)cc(-c4cn[nH]c4)cc3c(=O)[nH]1)CO2 (stereo not given)	–	–
Nc1ccc(O)c(N)c1	·	–
CN(C)c1cccc(Nc2nc(NC3CC3)c3[nH]cnc3n2)c1	–	42.7
CNS(=O)(=O)c1ccccc1Nc1cc(Nc2ccc(N3CCOCC3)cc2OC)ncc1C(F)(F)F	–	91
CCS(=O)(=O)c1ccc(-c2ccnc(Nc3ccc(S(N)(=O)=O)cc3)n2)cc1	–	–
CC(=O)Nc1ccc(Nc2nc(-c3c(C)noc3C)nc3c2ncn3Cc2ccc(C(F)(F)F)cc2)cc1	–	–
CC(=O)Nc1ccc(Nc2nc(-c3ccc(N4CCOCC4)nc3)nc3nc[nH]c23)cc1	–	–
CCCNc1nc(N2CCC(N3CCOCC3)CC2)ncc1C	–	–
CN(C)S(=O)(=O)Nc1ccc(-c2ccnc(Nc3ccc(S(N)(=O)=O)cc3)n2)cc1	–	48
CC(=O)c1cccc(-c2nc(NCc3cccc(C(F)(F)F)c3)c3ncn(Cc4ccc(C(F)(F)F)cc4)c3n2)c1	–	–
O=C(O)c1cc(O)ccc1O	·	–
CS(=O)(=O)Nc1ccc(-c2ccnc(Nc3ccc(-n4ccnn4)cc3)n2)cc1	–	66
CS(=O)(=O)Nc1ccc(-c2ccnc(Nc3ccc(N4CCOC4=O)cc3)n2)cc1	–	70

High-throughput results deposited in PubChem BioAssay by The Scripps Research Institute Molecular Screening Center.
